# Inconclusive results are not listed. Where a call stands in place of a potency, no number is given. Unmarked numbers belong to inactive results. Calls of active or inactive are those of the source. Calls follow the shape of the dose curve; as a rule, active = well fitted inhibition curve with a large enough effect; inconclusive = small, poorly fitted or top-dose-only effect; inactive = no such curve, though single readings can be large or run the other way.
# Tests used:
# [1] = system: Zika virus NS2B-NS3 protease (unlinked complex); assay: Primary screen GU Rhodamine qHTS for Zika virus inhibitors: Unlinked NS2B-NS3 protease assay (AID 1347159); details: Recombinant ZIKV NS2B-NS3 protease, Rhodamine110 substrate fluorescence; series mostly up to 107 µM; also: nearly all actives have a fitted effect of over 60% in size
# How it was run: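 Noncovalent NS2B hydrophilic domain/NS3 protease complex (25 nM final) in 10 mM Tris-HCl pH 8.0, 0.01% Tween 20, preincubated 15 min with compounds (up to 114 microM), then 1.5 microM Rhodamine110 substrate. Fluorescence change over 15 min fitted to 4-parameter Hill.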
# [2] = system: Zika virus NS2B-NS3 protease (linked construct); assay: Primary screen NINDS Rhodamine qHTS for Zika virus inhibitors (AID 1347160); details: purified NS2B-NS3 protease, Rhodamine110 substrate fluorescence; series mostly up to 57.1 µM; also: nearly all actives have a fitted effect of over 55% in size
# How it was run: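 Purified NS2B-NS3 protease with the NS2B hydrophilic domain joined by a flexible linker (25 nM) in 10 mM Tris-HCl pH 8.0, 0.01% Tween 20, preincubated 15 min at RT with compound; Rhodamine110 peptide substrate 1.5 µM; fluorescence change over 15 min; 4-parameter Hill fit.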
SMILES,Potency [1],Potency [2],"activity change, negative = inhibition [1]","activity change, negative = inhibition [2]"
CC1=CC2/C=C(\C)CC[C@@H](O)[C@@H](O)[C@@H]3O[C@@H]3C(=O)[C@]23C(=O)N[C@@H](CC(C)C)[C@@H]3[C@@H]1C (some centres not stated),inactive,inactive,,
C=CC(C)(CC/C=C(\C)C(=O)OC)OC1OC(COC(=O)CC(C)(O)CC(=O)O)C(OC2OC(CO)C(O)C(O)C2O)C(O)C1O (configuration not stated),inactive,inactive,,
COC(=O)C1=C2Nc3ccccc3C23CCN2CCCC(C(C)O)(C1)C23 (configuration not stated),inactive,inactive,,
COC(=O)C1=COC(OC2OC(CO)C(O)C(O)C2O)C2C1C=CC2(O)CO (configuration not stated),inactive,inactive,,
CC(C(O)/C=C/C(C)(C)O)C1CCC2(C)C3C(=O)C=C4C(CCC(O)C4(C)C)C3(C)CCC12C (configuration not stated),inactive,inactive,,
CC1(C)CC[C@]2(C(=O)O[C@@H]3O[C@H](CO[C@@H]4O[C@H](CO)[C@@H](O)[C@H](O)[C@H]4O[C@@H]4O[C@H](CO)[C@H](O)[C@H](O)[C@H]4O)[C@@H](O)[C@H](O[C@@H]4O[C@H](CO)[C@@H](O)[C@H](O)[C@H]4O)[C@H]3O)CC[C@]3(C)C(=CCC4[C@@]5(C)CC[C@H](O[C@@H]6OC[C@@H](O)[C@H](O)[C@H]6O)[C@@](C)(C(=O)O)C5CC[C@]43C)[C@@H]2C1 (some centres not stated),,,20.2% [at 19.1 µM],-4.93% [at 10.7 µM]
CC(=O)C1=C(C)N(c2cccc(C(F)(F)F)c2)C(=O)N[C@H]1c1ccc(C#N)nc1,inactive,inactive,,
CCC(C)C(=O)OC1CC(O)C23C4OCC5(C(O)CC2C1(C)C(O)O4)C3C(=O)CC1(C)C(c2ccoc2)CC2OC215 (configuration not stated),inactive,inactive,,
C[C@@H]1C(=O)OC[C@H]2C(C(=O)O)=C[C@@H]3CC(C)(C)C[C@]312,inactive,inactive,,
COc1ccc2nc(S(=O)(=O)Cc3ncc(C)c(OC)c3C)[nH]c2c1,inactive,inactive,,
COc1ccc2[nH]c3c(-c4cccc5ccccc45)nccc3c2c1,inactive,inactive,,
Cc1c(F)cc(C(=O)NC2CC2)cc1-c1c(F)cn2c(C(C)(C)C)nnc2c1F,inactive,inactive,,
N#Cc1ccc(-c2cnc3[nH]cc(NC(=O)c4cccnc4)c3c2)cc1,inactive,inactive,,
CC(=O)O[C@H]1CC(C)(C)CC2[C@@]13[C@H](O)C[C@]1(C)[C@@]2(CCC2[C@@]4(C)CC[C@H](O[C@@H]5OC[C@H](O[C@@H]6O[C@H](CO)[C@@H](O)[C@H](O)[C@H]6O[C@@H]6OC[C@@H](O)[C@H](O)[C@H]6O)[C@H](O)[C@H]5O[C@@H]5O[C@H](CO)[C@@H](O)[C@H](O)[C@H]5O)C(C)(C)C4CC[C@]21C)O[C@@H]3O (some centres not stated),inactive,inactive,,
CC(C)(O)C1CCC(C)(C2CCC3(C)C4CCC5C(C)(C(=O)OC6OC(CO)C(O)C(O)C6O)C(O)CC(O)C56CC46CCC23C)O1 (configuration not stated),inactive,inactive,,
Cc1cc(C(=O)N2Cc3cnn(C)c3Nc3ccccc32)ccc1CNC(=O)N1CCC[C@H]1C(=S)N1CCCN(C)CC1,inactive,inactive,,
CC(=O)/C=C/[C@H]1[C@](C)(O)[C@@H](O)[C@H](OC(C)=O)C2C(C)(C)CCC[C@@]21C (some centres not stated),inactive,inactive,,
CNS(=O)(=O)CC1CCC(N(C)c2ncnc3[nH]ccc23)CC1 (configuration not stated),inactive,inactive,,
CCn1cc(NC(=S)Nc2cc(Cl)ccc2OC)c(C(N)=O)n1,inactive,inactive,,
C=C1C(OC(C)=O)CCC2(C)CC3(OC)OC(=O)C(C)=C3CC12 (configuration not stated),inactive,inactive,,
C[C@@H]1CN(Cc2ncccn2)C[C@H]1c1nc2c(cnn2C2CCOCC2)c(=O)[nH]1,inactive,inactive,,
C=C(CCC1=C(C)[C@H]2[C@H](CC3[C@@H]4CC=C5C[C@@H](O)C[C@@H](O)[C@]5(C)C4[C@H](O)C[C@@]32C)O1)CO[C@@H]1O[C@H](CO)[C@@H](O)[C@H](O)[C@H]1O (some centres not stated),inactive,inactive,,
COc1cc(OC)cc(C(=O)Nc2ccc(Cl)c(-c3nc4ccc(N(C)C)cc4[nH]3)c2)c1,inactive,inactive,,
C=C1C(=O)O[C@@H]2C/C(C)=C\C(=O)/C=C(\C)[C@@H](OC(=O)/C(C)=C\C)[C@H](O)[C@@H]12,inactive,inactive,,
CNCc1ccc(-c2cc(-c3nc(-c4ccc(S(=O)(=O)C(C)C)cc4)cnc3N)on2)cc1,inactive,inactive,,
C[C@@H]1CC[C@]2(C(=O)O[C@@H]3O[C@H](CO)[C@@H](O)[C@H](O)[C@H]3O)CC[C@]3(C)C(=CCC4[C@@]5(C)C[C@@H](O)[C@H](O)[C@@](C)(C(=O)O[C@H]6[C@H](O)C[C@@]7(C)C(CC[C@]8(C)C7CC=C7[C@H]9[C@](C(=O)O[C@@H]%10O[C@H](CO)[C@@H](O)[C@H](O)[C@H]%10O)(CC[C@@H](C)[C@@]9(C)O)CC[C@]78C)[C@@]6(CO)C(=O)O)C5CC[C@]43C)[C@@H]2[C@]1(C)O (some centres not stated),,,-16.4% [at 19.1 µM],-25.7% [at 10.7 µM]

# — PubChem BioAssay (NCATS)
